# Measurements from PubChem BioAssay AID602438 (Sanford-Burnham Center for Chemical Genomics, 2012).
# About 3,100 (0.86%) of roughly 360,000 compounds were called active.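 The calls were made as follows: active = inhibition or corrected inhibition above about 18%, plus a signal ratio from 0.5 to 1.5 (limit read from the data, passing the limit was not always enough); inactive = the rest.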 For the sample, actives were picked, then their nearest neighbours and some compounds at random.
# Target: Neuropilin-1 (Homo sapiens) (UniProt O14786)
# Sequence (O14786 whole entry, looked up): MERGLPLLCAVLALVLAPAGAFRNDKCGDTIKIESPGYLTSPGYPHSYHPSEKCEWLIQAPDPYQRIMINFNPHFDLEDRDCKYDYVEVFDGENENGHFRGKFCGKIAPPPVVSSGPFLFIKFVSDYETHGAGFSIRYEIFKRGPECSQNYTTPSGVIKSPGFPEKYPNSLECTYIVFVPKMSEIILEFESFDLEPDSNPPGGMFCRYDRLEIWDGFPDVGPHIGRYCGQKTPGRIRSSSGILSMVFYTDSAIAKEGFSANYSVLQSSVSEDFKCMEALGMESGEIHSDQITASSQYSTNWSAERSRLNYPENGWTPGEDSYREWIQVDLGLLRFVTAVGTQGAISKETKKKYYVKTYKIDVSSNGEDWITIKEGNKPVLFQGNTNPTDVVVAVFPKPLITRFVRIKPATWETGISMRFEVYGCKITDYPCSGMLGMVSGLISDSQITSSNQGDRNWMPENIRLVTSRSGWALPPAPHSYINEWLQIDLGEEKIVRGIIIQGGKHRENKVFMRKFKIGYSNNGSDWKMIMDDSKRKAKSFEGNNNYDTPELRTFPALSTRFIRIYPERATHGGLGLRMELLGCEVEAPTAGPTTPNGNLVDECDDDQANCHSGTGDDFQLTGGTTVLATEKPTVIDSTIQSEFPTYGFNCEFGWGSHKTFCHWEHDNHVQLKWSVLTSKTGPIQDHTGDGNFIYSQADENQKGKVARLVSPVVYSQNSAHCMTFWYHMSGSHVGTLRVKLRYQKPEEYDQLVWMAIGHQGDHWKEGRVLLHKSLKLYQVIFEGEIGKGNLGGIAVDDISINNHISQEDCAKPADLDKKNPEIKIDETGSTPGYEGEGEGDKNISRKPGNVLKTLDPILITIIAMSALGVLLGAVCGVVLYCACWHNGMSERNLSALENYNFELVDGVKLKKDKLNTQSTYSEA
# Assay: NRP-1/CendR peptide interaction modulators – biochemical, fluorescence polarization, uHTS, primary screen (AID 602438)
# Conditions: FAM-RPARPAR peptide binding to NRP-1, fluorescence polarization; at 25 µM; stronger effect = higher value
row,Structure (SMILES),inhibition
1,O=C(C1CCCO1)N(c1ccc(F)cc1)C1C=CS(=O)(=O)C1 (configuration not stated),-10.6% (inactive)
2,O=C(c1cccc(F)c1)N1CCN(c2ccc([N+](=O)[O-])c3cccnc23)CC1,-12.9% (inactive)
3,Cn1c(=O)cc(OCCCC(=O)N2CCN(c3ccccn3)CC2)c2ccccc21,-0.5% (inactive)
4,S=c1[nH]nc(Nc2ccccc2)s1,0.6% (inactive)
5,CCC(=O)c1cn(CCOc2ccccc2OC)c2ccccc12,-7% (inactive)
6,Cc1nnc(SCC(=O)NC(=O)NC2CCCC2)n1N,30.1% (active)
7,CCc1nnc(NC(=O)CSc2nnc(COc3ccc(C#N)cc3)n2-c2ccccc2)s1,0.5% (inactive)
8,CCN(CC)S(=O)(=O)c1ccc(CNC(=O)CN2C(=O)NC3(CCc4ccccc43)C2=O)cc1 (configuration not stated),-10.1% (inactive)
9,O=C(C[C@H]1CC[C@H]2[C@@H](COC[C@H](O)CN2C(=O)c2ccccn2)O1)N1CCN(c2ccccc2)CC1,2.2% (inactive)
10,CCc1[nH]nc(C(=O)N2CCCC(CNS(=O)(=O)c3cccs3)C2)c1C (configuration not stated),3.8% (inactive)
11,CCN(CC)N=Nc1cccc(NC(C)=O)c1,1.7% (inactive)
12,Cc1ccc(S(=O)(=O)C2C(=O)NC3(C)CC2c2ccccc2O3)cc1 (configuration not stated),-9.3% (inactive)
13,CNS(=O)(=O)c1cccc(C(=O)NC2CCCc3ccccc32)c1 (configuration not stated),-7.1% (inactive)
14,CCCCN(C)CCNC(=O)C1CCCN(S(=O)(=O)c2cccc3nsnc23)C1 (configuration not stated),-1.2% (inactive)
15,O=C(O)C1CCCN1C1=NS(=O)(=O)c2ccccc21 (configuration not stated),9.6% (inactive)
16,CN(CCO)C(=O)c1nc[nH]c1C(=O)N(C)Cc1ccccc1,9.7% (inactive)
17,Cc1ccc2c(c1)N(CCCC(=O)NCc1cccnc1)C(=O)CO2,12.9% (inactive)
18,CCOc1ccc2c(c1)C(c1ccc(C)cc1)=NNC(c1ccc(C)cc1)=N2,5.9% (inactive)
19,CCc1nc2c(OCc3ccc(C(=O)OC)cc3)cccn2c1N(C)C(=O)C(C)C,13.8% (inactive)
20,CCNC(=S)N(CCc1c(C)[nH]c2ccc(C)cc12)Cc1ccco1,-23.4% (inactive)
21,COc1ccc(Cl)cc1NC(=O)CN(C)C(=O)CCCc1c[nH]c2ccccc12,7.5% (inactive)
22,CC(=O)N1CC2(C)CN(C(C)=O)CC(C)(C1)C2=O,11.7% (inactive)
23,COc1cc(Br)c(-c2sc(Nc3ccccc3)n[n+]2-c2ccccc2)cc1OC,23.7% (active)

row,Structure (SMILES),inhibition
1,O=C(/C=N/O)Nc1ccccc1,3.7% (inactive)
2,CCCCCCCCCCOC(=O)C[N+](C)(C)CC1CCCCC1O (configuration not stated),18.2% (inactive)
3,CC1O[C@@H](OC2C(O)C(C)O[C@H](OC(=O)[C@]34CCC(C)(C)C[C@H]3C3=CCC5[C@@]6(C)CC(O)C(O[C@@H]7OC(CO)C(O)[C@@H](O)[C@@H]7O)[C@@](C)(C(=O)O)C6CC[C@@]5(C)[C@]3(CO)CC4)C2O[C@H]2OC(C)[C@@H](O[C@@H]3OCC(O[C@@H]4OC(CO)C(O)[C@H](O)C4O)[C@@H](O)[C@@H]3O)[C@H](O)C2O)C(O)C(O)C1O (some centres not stated),36.2% (active)
4,N#CCCN(CCC#N)c1nnc(-c2ccccc2)s1,0.8% (inactive)
5,Cc1c(C(C)CCCO)oc(=O)c2c1Oc1c(C)c(C(C)C[C@@H](C)O)oc(=O)c1C2 (some centres not stated),13.8% (inactive)
6,CC(C)OC(=O)c1cc(NC(=O)C2C3CCC(O3)C2C(=O)O)cc(C(=O)OC(C)C)c1 (configuration not stated),-0.2% (inactive)
7,CCN(CC(=O)Nc1ccc(OC)cc1)C(=O)c1ccc(=O)n(Cc2ccccc2)n1,4.7% (inactive)
8,Cc1ccc(C(CC(=O)O)NC(=O)c2ccc(S(=O)(=O)N3CCCC3)cc2)cc1 (configuration not stated),-5.6% (inactive)
9,Cc1ccc(S(=O)(=O)NNC(=O)/C=C/c2cccc(F)c2)cc1,20.7% (active)
10,COC(=O)c1c(C)[nH]c(C(=O)NCCc2ccc(S(N)(=O)=O)cc2)c1C,-1.4% (inactive)
11,CCOC(=O)N1CCN(CC(=O)Nc2ccc(F)cc2)CC1,-14.8% (inactive)
12,CCCc1ccc(OCc2ccc(C(=O)N/N=C/c3cccc([N+](=O)[O-])c3)o2)c(OC)c1,-4.8% (inactive)
13,Cc1ccc(-n2c(C)cc(/C=N\NC(=O)CC(=O)NC(C)C)c2C)cc1,32.4% (active)
14,COc1ccc(CN(C)C(C)C(=O)NC2CCCc3ccccc32)cc1 (configuration not stated),-9.8% (inactive)
15,CC1(C(=O)Nc2ccc3c(c2)OCCO3)CSCC(=O)N1CCOc1ccccc1 (configuration not stated),-11.3% (inactive)
16,O=C(NCc1ccco1)c1ccc(NS(=O)(=O)c2cccc([N+](=O)[O-])c2)cc1,6.8% (inactive)
17,CC(=O)/C(=N\Nc1ccc(Cl)cc1Cl)Sc1cccc2cccnc12,61.1% (active)
18,NC(=O)COc1ccccc1C(=O)NC12CC3CC(CC(C3)C1)C2,-2.6% (inactive)
19,COCC1CCCN(C(=O)c2ccc3oc(C(C)C)nc3c2)C1 (configuration not stated),-5.1% (inactive)
20,COc1cc2c(cc1OC)C(C(C)C)=NC(C)(C)C2,-1.6% (inactive)
21,N#CC(C(N)=O)=C1CCC2(CC1)OCCCCO2,-11% (inactive)
22,CCOc1c2ccc(C(=O)NC3CCCc4ccccc43)cc2nn1CC (configuration not stated),22.9% (active)
23,O=C(Cc1ccc(S(=O)(=O)N2CCOCC2)s1)N1CCN(c2ccc(C(F)(F)F)cc2[N+](=O)[O-])CC1,27.6% (active)

row,Structure (SMILES),inhibition
1,Cc1ccc(C2NC(=S)NC3=C2N2CCC3CC2)cc1 (configuration not stated),11.9% (inactive)
2,Cc1nonc1NC(=O)c1oc2ccccc2c1C,7.8% (inactive)
3,COCCNC(=O)C1C(=O)Nc2ccccc2C(=O)N1c1ccc2c(c1)OCCO2 (configuration not stated),-11.4% (inactive)
4,CCC(C(=O)OC)n1cnc2scc(-c3ccc(C)cc3)c2c1=O (configuration not stated),91.3% (active)
5,Cc1ccc(C(C(=O)NCC2CCCO2)N(C(=O)c2snc(C(N)=O)c2N)c2ccc(C(C)C)cc2)o1 (configuration not stated),-5.9% (inactive)
6,O=C(N/N=C/c1ccco1)c1csc2c1CCCC2,26.9% (active)
7,CCOC(=O)C1=CC[C@@H](c2ccccc2)N(S(=O)(=O)c2ccc(C)cc2)[C@H]1c1cccc(OC)c1,26% (active)
8,O=C(Cc1ccccc1Cl)N1CCOCC1,45.9% (active)
9,Cc1ccc2c(c1)-c1c(ssc1=S)C(C)(C)N2C(=O)CN1C(=O)c2ccccc2C1=O,-1.5% (inactive)
10,CCN(CC(=O)Nc1c(F)cccc1F)C(=O)c1ccc(-c2ccc(C(C)=O)cc2)o1,45.1% (active)
11,CCOc1ccc(S(=O)(=O)NCCC(=O)NCC(C)(C)N2CCOCC2)cc1,-3.6% (inactive)
12,CNc1nc(=O)n(C2CCCO2)cc1C (configuration not stated),-12.3% (inactive)
13,CN(C)C(=S)N=c1ssc(=S)n1Cc1ccco1,-2.5% (inactive)
14,CC(=O)NC(Cc1c[nH]c2ccccc12)C(=O)NCCc1ccccc1 (configuration not stated),6.7% (inactive)
15,O=C(CN(C(=O)c1csnn1)c1ccc(Br)cc1)NC1CCCC1,3.2% (inactive)
16,Cc1cccc(C)c1NC(=O)C(c1ccc(C(F)(F)F)cc1)n1c(=O)c(-c2ccco2)nc2ccccc21 (configuration not stated),-67% (inactive)
17,CNC(=O)N1c2ccccc2C=Cc2ccccc21,2.6% (inactive)
18,O=c1[nH]c2ccccc2n1C1CCN(CCOc2ccccc2)CC1,-8% (inactive)
19,CCOC(=O)C(C)n1cnc2scc(-c3ccc(C)c(C)c3)c2c1=O (configuration not stated),9.9% (inactive)
20,CC1CC(C)CN(c2ccc(S(=O)(=O)N3CCOCC3)cc2)C1 (configuration not stated),22.3% (active)
21,Cc1ccc(C(=O)N/N=C\c2cc(Br)c(Br)o2)cn1,28.3% (active)
22,Cn1c(=O)c2c(nc(OCc3cccnc3)n2Cc2ccccc2)n(C)c1=O,28.5% (active)
23,Cc1ccc([C@@H]2CC=C(C(=O)O)[C@H](c3cccc(Cl)c3)N2S(=O)(=O)c2ccc(C)cc2)cc1,-10.9% (inactive)

row,Structure (SMILES),inhibition
1,COC(=O)c1cc(NC(=O)CN2CCC(C(N)=O)(N3CCCCC3)CC2)cc(C(=O)OC)c1,20.2% (active)
2,O=C(O)CCCN1C(=O)C2C3c4ccccc4C(c4ccccc43)[C@@H]2C1=O (some centres not stated),-2% (inactive)
3,CN=C(c1ccccc1)c1c(C)cccc1C,1.9% (inactive)
4,O=C(OCc1ccc([N+](=O)[O-])cc1)C1CC(=O)N(Cc2ccccc2Cl)C1 (configuration not stated),-11.4% (inactive)
5,COc1ccccc1-c1nnc2n1N=C(c1ccc(OC(F)F)c(OCC3CC3)c1)CS2,18.8% (active)
6,CCOC(=O)c1ccn(S(=O)(=O)c2ccc(C)cc2)c1-c1ccccc1,-9.6% (inactive)
7,COCCCNC(=O)c1c(F)c(F)c(F)c(F)c1F,8.4% (inactive)
8,CC1=C(C(N)=O)C(c2sccc2C)n2nnnc2N1 (configuration not stated),-5.6% (inactive)
9,N#Cc1cccc(CN2CCC(=O)N([C@H](CO)c3ccccc3)CC2)c1,9.5% (inactive)
10,CC(=O)C(C)n1cnc2scc(-c3ccc(C)cc3)c2c1=O (configuration not stated),7.4% (inactive)
11,COc1cc(/C=C/C(=O)OCC(=O)Nc2cccc(Oc3ccccc3)c2)ccc1O,-3.6% (inactive)
12,CC(C)(C)NC(=O)C(c1ccncc1)N(C(=O)CNC(=O)c1ccco1)c1ccc2c(c1)OCO2 (configuration not stated),4% (inactive)
13,CCOc1cc(/C=N/NC(=O)c2ccncc2)cc(Br)c1O,2.3% (inactive)
14,COc1cccc(NC(=O)C2(C)CCN2C(=O)CCC2CCCC2)c1 (configuration not stated),-6.9% (inactive)
15,CCOC(=O)CSc1nc(N2CCOCC2)c2c(c1C#N)CC(C(C)C)OC2 (configuration not stated),-2% (inactive)
16,Cc1ccc(OCCNC(=O)CCNS(=O)(=O)c2ccc(Br)cc2)cc1,4.5% (inactive)
17,CC(=O)Cn1ncc(N2CCOCC2)c(Br)c1=O,-5.8% (inactive)
18,CCOc1ccc(-c2nc(C)sc2CC(=O)O)cc1,0.2% (inactive)
19,Cc1ccc(C(=O)NC(C)C(c2cccs2)N2CCOCC2)cc1C (configuration not stated),-2% (inactive)
20,COc1cc(C2c3cc4c(cc3C(O)C3COC(=O)C23)OCO4)cc(OC)c1OC (configuration not stated),-3.6% (inactive)
21,CCC(C(=O)NC1CCCC1)N(C(=O)c1snc(C(N)=O)c1N)c1ccc2c(c1)OCCO2 (configuration not stated),5.9% (inactive)
22,Cn1cccc1Cc1nnc(SCC(=O)NCc2ccc3c(c2)OCO3)n1CCc1ccccc1,-7.4% (inactive)
23,Cc1ccc(CN2CCCOCCS2(=O)=O)cc1,4% (inactive)
